Only some compounds are listed: those with a hit (about 3.7% of all), similar ones and a draw of the others.
NLRP3 yeast inh = blocks the NALP3 inflammasome reconstituted in yeast; hit rate 0.39% among 330,000; Yeast reconstituted NLRP3/ASC/caspase-1, beta-gal luminescence, 24 h; inhibition, % at 10 µM; AID 2825;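 active = inhibition of 50% or more; inactive = inhibition below 50%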;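 note: plate controls were induced DMSO wells for no effect and uninduced yeast grown without galactose for full effect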
PfHsp90 yeast 2 = reduces growth (ATP signal) of yeast expressing P. falciparum Hsp90; S. cerevisiae expressing PfHsp90, BacTiter-Glo ATP, 48 h; yeast lacking PDR1 and PDR3 efflux regulators; inhibition, % at 9.4 µM; hit rate 0.32% among 310,000; AID 504621;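 active = every replicate shows inhibition above about 80%, whatever the replicate mean, limit read from the data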;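 note: 0% = DMSO neutral controls and 100% = 20 µM radicicol positive controls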
tim23-1 inh = growth inhibitors of tim23-1 mutant yeast; S. cerevisiae tim23-1 growth, BacTiter-Glo luminescence, 24 h; inhibition, % at 20 µM; hit rate 1.3% among 330,000; AID 463212;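 active = growth inhibition of the mutant yeast at or above 50%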;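 note: temperature-sensitive mutant grown at 25 °C; plate controls were DMSO-treated mutant yeast for no effect and medium wells lacking yeast for full effect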
TIM10 inh = TIM10 yeast growth inhibition | S. cerevisiae TIM10 strain growth, BacTiter-Glo luminescence, 24 h | inhibition, % at 10 µM | hit rate 1.4% among 330,000 | AID 463195;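 active = inhibition of 40% or more at the single tested concentration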;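 note: wild-type TIM10 isogenic control strain grown at permissive 25 °C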
tim10-1 inh = growth inhibitors of tim10-1 mutant yeast. S. cerevisiae tim10-1 ts strain growth, BacTiter-Glo, 24 h. inhibition, % at 20 µM. hit rate 2.2% among 330,000. AID 463190;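 active = inhibition of at least 40%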;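 note: mutant grown at 25 °C; 0% = DMSO wells with yeast and 100% = wells holding no yeast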
NALP3 yeast conf = NALP3 inhibition confirmation in yeast; shares compounds with NLRP3 yeast inh; yeast expressing human NALP3, luminescence; inhibition, % at 10 µM; hit rate 81% among 1,300; in the data active = inhibition above about 48%
Casp1 ASC ctr = caspase-1-ASC yeast counter-screen hit; shares compounds with NLRP3 yeast inh; yeast expressing Caspase-1-ASC, luminescence counter screen; inhibition, % at 10 µM; hit rate 66% among 1,000; AID 488784
NALP3 retest = confirmation retest of NALP3 inhibitors in yeast. shares compounds with NLRP3 yeast inh. yeast expressing human NALP3, luminescence read-out. inhibition, % at 10 µM. hit rate 53% among 1,000
tim10-1 confirm = confirmation of tim10-1 mutant yeast growth inhibitors; shares compounds with tim10-1 inh; S. cerevisiae tim10-1 ts strain growth, BacTiter-Glo, 24 h; inhibition, % at 20 µM; hit rate 56% among 7,400; AID 463213;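 active = inhibition of yeast growth at or above a set limit in either of two repeat tests at 20 µM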;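 note: tim10-1 mutant grown at permissive 25 °C to find synthetic lethal compounds; 0% = DMSO yeast wells and 100% = medium wells without yeast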
TIM10 conf = confirmation of TIM10 yeast growth inhibitors; hit rate 63% among 4,600; shares compounds with TIM10 inh; inhibition, % at 10 µM; S. cerevisiae tim10 strain growth, BacTiter-Glo luminescence, 24 h; AID 463215;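 active = inhibition of yeast growth at or above a set limit in either of two replicates at 10 µM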;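 note: this counterscreen used the strain with wild-type TIM10; 0% = yeast with DMSO and 100% = medium wells lacking yeast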
tim23-1 conf = confirmation of tim23-1 mutant yeast growth inhibitors | shares compounds with tim23-1 inh | inhibition, % at 20 µM | S. cerevisiae tim23-1 growth, BacTiter-Glo luminescence, 24 h | hit rate 83% among 4,400;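 active = inhibition above about 39% in either of two replicate wells at 20 µM, limit read from the data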;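 note: temperature-sensitive tim23-1 mutant grown at 25 °C; 0% = DMSO wells with yeast and 100% = medium wells without yeast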
* marks the source's active call; other numbers are inactive results; / = no result given. Cut-off read from the data, not from the text of the source, unless noted: active = inhibition above about 50%; inactive = the rest.

SMILES	NLRP3 yeast inh	PfHsp90 yeast 2	tim23-1 inh	TIM10 inh	tim10-1 inh	NALP3 yeast conf	Casp1 ASC ctr	NALP3 retest	tim10-1 confirm	TIM10 conf	tim23-1 conf
CC1CCC2(CC1)NC(=O)c1ccccc1O2 (stereo not given)	13	27	12	-4	8	/	/	/	/	/	/
Cc1ccn2c(=O)nc(SCC(=O)NCc3ccccc3Cl)nc2c1	3	/	16	-3	8	/	/	/	/	/	/
Cc1cc(NC(=O)C2CCCN(S(=O)(=O)c3cnc[nH]3)C2)ccc1Br (stereo not given)	9	4	15	2	-20	/	/	/	/	/	/
Cc1noc(C)c1C(=O)Nc1nc2ccc(Cl)cc2s1	58*	29	62*	32	50*	72*	71*	58*	32*	/	47*
Cc1ccc(NC(=O)c2ccccc2)cc1C	52*	-16	59*	46*	20	75*	40	42	/	23	64*
Cn1c2ccccc2c(=O)c2c(=O)n(C3CCCCC3)c(-c3cccs3)nc21	58*	13	61*	34	43*	71*	55*	52*	36*	/	69*
N#CC(c1cccc(Cl)c1)c1ccc2c(C(F)(F)F)cc(C(F)(F)F)nc2n1 (stereo not given)	12	16	79*	75*	88*	/	/	/	70*	65*	72*
NNC(=O)c1c(O)c2cccc3c2n(c1=O)CCC3	62*	-2	53*	24	28	76*	52*	52*	/	/	38
Oc1c(I)cc(Cl)c2cccnc12	59*	111*	70*	56*	67*	68*	72*	79*	56*	70*	73*
CCCCC(=O)Oc1c(S(=O)(=O)c2ccc(C)cc2)c(C)nn1C(C)(C)C	10	-6	46	28	24	/	/	/	/	/	/
CCCCCCCCn1c2c(c(=N)c3ccccc31)CCC2	58*	14	66*	25	60*	73*	22	62*	51*	/	63*
O=C(CCNC(=O)c1ccco1)Nc1ccc(OC(F)F)cc1	21	9	-4	-1	-24	/	/	/	/	/	/
CC(Oc1ccc(Cl)cc1)c1ccnc(N)n1 (stereo not given)	-2	-27	3	9	7	/	/	/	/	/	/
Cc1c(C(=S)Nc2ccccc2)cnn1-c1ccccc1	37	11	23	21	33	/	/	/	/	/	/
Cc1cc(NC(=O)c2cccc3c2C(=O)N(C2CCCCC2)C3)ccc1Br	15	-9	-15	0	31	/	/	/	/	/	/
COc1ccccc1NC(=O)N1CCCC(CNC(=O)c2ccccc2Cl)C1 (stereo not given)	17	17	13	8	8	/	/	/	/	/	/
O=C(Nc1ccc2c(c1)ncn2C1CCCCC1)c1ccco1	53*	/	51*	66*	36	70*	55*	52*	/	53*	77*
COc1cc(C(C[N+](=O)[O-])c2c(C)[nH]c3ccccc23)ccc1O (stereo not given)	10	23	25	29	26	/	/	/	/	/	/
N/C(=N\OC(=O)Nc1ccc(Cl)cc1)c1ncc(C(F)(F)F)cc1Cl	3	-11	75*	69*	53*	/	/	/	64*	80*	73*
CC(C)Sc1nc(N)nc(-c2cccs2)c1C#N	-18	-194	65*	24	48*	/	/	/	29	/	19
CCCCOc1ccc(-c2csc(N)n2)cc1[N+](=O)[O-]	57*	12	53*	43*	23	-13	/	/	/	-2	63*
COc1ccc(-c2ccc(NC(=O)c3ccco3)cc2)nn1	37	64	57*	46*	47*	/	/	/	22	30	51*
CCOc1nc(S(=O)(=O)c2ccc(C)cc2)c(Cl)s1	-107	-22	9	20	19	-12	/	/	/	/	/
Cc1ccc(Sc2ccc(NC(=O)CCl)cc2)cc1C	66*	-10	66*	40*	50*	76*	62*	66*	52*	39*	76*
CCOC(=O)c1ccc(CN(Cc2ccc(C)cc2)S(=O)(=O)c2cccc([N+](=O)[O-])c2)cc1	11	-5	5	-5	7	/	/	/	/	/	/
SMILES	NLRP3 yeast inh	PfHsp90 yeast 2	tim23-1 inh	TIM10 inh	tim10-1 inh	NALP3 yeast conf	Casp1 ASC ctr	NALP3 retest	tim10-1 confirm	TIM10 conf	tim23-1 conf
Cc1ccc(NC(=O)/C(C#N)=N/Nc2ccc(C(=O)O)cc2)c(C)c1	19	-9	17	12	-4	/	/	/	/	/	/
OCCN(CCO)c1ncnc2c1oc1ccc(Br)cc12	0	-15	23	1	17	/	/	/	/	/	/
CCCN(CCC)S(=O)(=O)c1cccc(C(=O)N=c2sccn2C)c1	16	3	21	-32	-1	/	/	/	/	/	/
C=CCSc1nsc(NC(=O)Nc2ccc(F)cc2)n1	56*	-1	78*	66*	62*	78*	79*	82*	74*	65*	78*
COc1ccc(Nc2cc(C)c3ccc(O)cc3n2)cc1	76*	15	51*	-25	-46	91*	/	/	/	/	-11
Cc1ccc(C(=O)/C=C/c2ccc(-c3ccc(C)cc3)o2)cc1	2	-108	60*	57*	63*	/	/	/	64*	66*	76*
CC1(C)CC(=O)c2cnc(N3CCc4ccccc4C3)nc2C1	62*	-17	71*	16	55*	43	6	25	53*	/	52*
CCC(=O)Nc1ccc2c(c1)nc1n2CCSC1	13	-6	14	-2	20	/	/	/	/	/	/
COc1ccc2c(c1)SCC/C2=C\CN1C(=O)CCC1=O	3	-6	13	5	3	/	/	/	/	/	/
CCOc1ccc(NC2=NCC(=O)N2CCc2ccccc2)cc1	7	-3	17	-11	11	/	/	/	/	/	/
O=C(CC1CC2CCC1C2)OCC(=O)c1c[nH]c2ccccc12 (stereo not given)	17	1	52*	35	42*	/	/	/	26	/	68*
CCCCc1cc(O)c(CCCC)c(O)c1	51*	8	53*	-3	35	62*	34	50	/	/	42*
Cc1ccc(C(=O)CSC2=C(C#N)C(c3ccco3)C3=C(CCCC3=O)N2)cc1 (stereo not given)	15	-33	41	22	38	/	/	/	/	/	/
O=c1c(Cl)c(Cl)cnn1Cc1nnc(-c2ccccc2Br)o1	-22	-1	78*	44*	63*	/	/	/	67*	50*	77*
COC(=O)C(NC(=O)CNS(=O)(=O)c1ccc(Br)cc1)c1ccccc1 (stereo not given)	6	24	-4	10	0	/	/	/	/	/	/

Screens from PubChem BioAssay.
